Screens (PubChem BioAssay)
In the library only some 3.3% were active in any assay of this set; here they are far more common.
OTUD3 inh: human OTUD3 deubiquitinase inhibition; hit rate 0.7% among 47,000; Q5T2D3; inhibition, % at 25 µM; purified OTUD3, Ub-rhodamine fluorescence, 2 h
Target sequence (Q5T2D3 whole entry, looked up): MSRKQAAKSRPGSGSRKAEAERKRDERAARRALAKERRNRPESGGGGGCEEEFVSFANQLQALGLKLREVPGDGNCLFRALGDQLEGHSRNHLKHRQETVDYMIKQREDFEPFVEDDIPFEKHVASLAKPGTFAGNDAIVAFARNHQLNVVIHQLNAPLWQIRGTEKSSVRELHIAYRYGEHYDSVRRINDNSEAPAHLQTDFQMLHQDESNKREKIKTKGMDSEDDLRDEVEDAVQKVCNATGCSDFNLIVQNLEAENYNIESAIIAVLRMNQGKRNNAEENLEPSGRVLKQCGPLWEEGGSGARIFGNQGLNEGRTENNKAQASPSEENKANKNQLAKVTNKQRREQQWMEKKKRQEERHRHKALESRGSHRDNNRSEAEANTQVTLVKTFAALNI
USP28 block: blocks human USP28 ubiquitin-rhodamine cleavage | Q96RU2 | purified USP28, Ub-rhodamine cleavage fluorescence, 30 min | inhibition, % at 25 µM | hit rate 3% among 47,000
Numbers without * were called inactive; . = no result shown. Rule as the data show it: active = inhibition above about 30%; inactive = the rest.

SMILES	OTUD3 inh	USP28 block
Cc1c(-c2nnc(-c3ccccn3)o2)nnn1-c1ccc(C(C)C)cc1	0	0
CC(C)Cc1nc2sc3c(NC4CCCCC4)ncnc3c2c2c1CCC2	-4	-8
COc1ccc(OC)c(NC(=O)Cn2cnc3c(c(C)c(C)n3-c3ccccc3)c2=O)c1	-2	0
COc1cccc(OC(C)C(=O)NCc2ccc(-c3ncncc3-c3cc(C)no3)cc2)c1 (configuration not stated)	12	12
CC(=O)N1CCC[C@@H]2N(C(=O)c3cc(C)nc4onc(C)c34)CCC[C@@]21C	-8	-3
Cc1cc(N)n(-c2ccc(Cl)c(Cl)c2)c(=O)n1	12	13
O=C(Cc1nnc(-c2cnccn2)o1)Nc1ccc(Cl)cc1	18	23
O=c1cc(-c2ccc(O)c(O)c2)oc2cc(O)cc(O)c12	101*	99*
O=C(OCc1ccc(F)cc1)c1cc(-c2cccnc2)nc2ccccc12	1	4
O=C(NCc1ccccn1)C1CCN(c2cncnc2N2CCCCC2)CC1	-11	41*
COc1ccc(C(=O)Nc2cccc(S(=O)(=O)NC3=NCCCCC3)c2)cc1	-9	40*
O=c1c(O)c(-c2ccc(O)c(O)c2)oc2cc(O)cc(O)c12	95*	98*
O=C(C1CCC(=O)N1S(=O)(=O)c1ccccc1)N1CCN(c2ccccc2F)CC1 (configuration not stated)	4	8
Cc1noc(CN2CCC3(CC2)CC3c2nnc(-c3cccc(F)c3)o2)n1 (configuration not stated)	-16	-14
Cc1cc(F)ccc1-c1ccccc1CC1CN(C(=O)c2cncnc2C)CCNC1=O (configuration not stated)	-7	-3
O=C(CCc1nnc2n(Cc3ccccc3Cl)c(=O)c3ccccc3n12)N1CCN(c2ccccn2)CC1	10	6
COc1ccc(CC(=O)Nc2ncc(C)s2)c(OC)c1OC	-9	-9
CCc1ccccc1N(CC(=O)NCc1ccccc1)C(=O)CCC(=O)Nc1nccs1	-8	-6
CN1CC(=O)N(C2CCNC2)Cc2c(NCc3ccc(Cl)cc3)ncnc21 (configuration not stated)	0	31*
Cc1cccc(NC(=O)NCCN2CCc3ccccc3C2)c1	-3	-1
CC(=O)Nc1ccc(-n2cnc(C(=O)NCc3ccc(F)cc3)c2)nc1	11	11
c1cc(-c2noc(C3CCCCC3)n2)cc(N2CCOCC2)n1	0	2
COC1=C(N)C(=O)c2nc(-c3nc(C(=O)O)c(C)c(-c4ccc(O)c(OC)c4O)c3N)ccc2C1=O	14	31*
COc1ccc(CCNC(=O)c2cccc(-n3cnc4cccnc43)c2)cc1OC	0	9
COCC(=O)N[C@@H]1[C@@H](c2ccccc2)[C@@H](CO)N2CCCC[C@H]12	-7	-14
SMILES	OTUD3 inh	USP28 block
C[C@@H](C(=O)NCc1ccc(F)cc1)N1C(=O)N2CCc3c([nH]c4ccccc34)[C@@]2(C)C1=O	-6	36*
O=[N+]([O-])c1ccc2c(c1)nc1n2CCN(Cc2ccco2)C1	22	43*
FC(F)(F)c1cccc(OCc2cc(-c3ccccc3)no2)c1	3	1
O=C(C(c1ccccc1)c1ccccc1)N1CCC(c2nc3c(nnn3Cc3c(F)cccc3Cl)c(=O)[nH]2)CC1	16	38*
COc1cccc(NC(=O)Cn2c(C(F)(F)F)nc3ccccc32)c1	1	.
Cc1cccc(NC(=O)Cn2cnc(-c3noc(-c4ccccc4)n3)c2)c1C	37*	39*
COc1cc2c(=O)n(CCC(=O)NC3CCCC3)c(=O)n(CC(=O)Nc3cccc(Cl)c3)c2cc1OC	24	18
O=C(NCc1ccccn1)c1cn(-c2ccc(F)cc2)nn1	7	8
O=c1ccc(-c2noc(-c3ccc4cc[nH]c4c3)n2)c[nH]1	-20	11
CC(C)N1CC[C@@H]2[C@H]1C(=O)NC[C@H](CCC(=O)N1CCN(c3ccccc3)CC1)N2C	4	4
COc1cccc(C(=O)N2CCN(c3ncnc4c3nnn4Cc3ccccc3)CC2)c1	20	33*
c1ccc(CCNc2nc(-c3ccccc3)c(-c3ccccc3)s2)cc1	0	0
COCC1c2nnn(C)c2CCN1C(=O)c1cc(F)c(F)cc1C (configuration not stated)	12	9
Cc1cccc(C(=O)N2CCN(C3CCCCC3)CC2)c1	25	18
Cc1nc2cc(-c3noc(C4CCC4)n3)ccc2n(C2CCCC2)c1=O	-17	-32
O=C(CSc1nnnn1-c1ccccc1)NC(C(=O)O)(c1ccccc1)c1ccccc1	1	-1
CCCCc1nc2sc3c(NCc4cccnc4)ncnc3c2c2c1CCC2	3	.
Cc1ccc(CN(C(=O)c2cc(-c3ccccc3)on2)C2CCS(=O)(=O)C2)cc1 (configuration not stated)	14	10
c1cc(N2CCCCCC2)ncc1-c1noc(CN2CCOCC2)n1	2	.
C[C@@H](C(=O)Nc1ccc(F)c(F)c1)n1c(=O)[nH]c2ccccc2c1=O	5	3
CCOC(=O)c1ccc(NC(=O)COc2cccc3c2CCN(CC)C3=O)cc1	1	69*
O=C(Nc1cccc(Cl)c1)N1CCC(c2cc(-c3ccco3)n[nH]2)CC1	33*	39*
O=C(CNC(=O)c1cc2ccccc2o1)Nc1ccc2c(c1)OCCO2	14	56*
CCOc1ccccc1NC(=O)Cn1c(=O)n(CCC(=O)NC2CCCC2)c(=O)c2ccccc21	17	5
CC(Nc1ncnc2sccc12)c1ccccn1 (configuration not stated)	12	0
SMILES	OTUD3 inh	USP28 block
CCOC(=O)c1ccc(NC(=O)CN2C(=O)CSCC2=O)cc1	-9	-10
FC(F)(F)c1cccc(Nc2nc(-c3ccccn3)nc3ccccc23)c1	-4	88*
O=C(Nc1ccc2c(c1)OCCO2)c1cc(CN2CCCC2)on1	-9	63*
CC1CCCN(S(=O)(=O)c2cc(-c3nnc(C4CCCC4)o3)co2)C1 (configuration not stated)	3	-8
Cc1cccc(C(=O)Nc2ccc3c(c2)nc(CSc2nccc(C)n2)n3C)c1	1	93*
COc1ccc(OC)c(S(=O)(=O)N2CCOC(c3ccccc3)C2)c1 (configuration not stated)	-13	-16
CSc1cccc(NC(=O)c2cn(C)nc2S(=O)(=O)N2CCCCCC2)c1	-8	-10
CCn1ccc2c(cc(C(=O)Nc3cc(F)ccc3F)n2C)c1=O	-7	70*
Cc1ccc(C(=O)N2CCCn3nnc(Cn4cccn4)c3C2)cc1	-2	-8
CCn1cc(C(=O)N2CCc3nc4ccccc4c(=O)n3CC2)c(C)n1	-1	-2
COc1ccc(C)cc1NC(=O)C1CC(=O)Nc2nc(SCc3ccccc3)nn21 (configuration not stated)	8	6
O=C(Nc1ccc(Br)cc1F)c1ccc(S(=O)(=O)N2CCCC2)cc1	-3	7
